A number with no mark means an inactive call. Records with an inconclusive call do not appear. Calls of active or inactive are those of the source. Unless noted, calls follow the shape of the full dose curve.

Experiment [1] can be described thus: Nuclear factor erythroid 2-related factor 2/antioxidant responsive element (Nrf2/ARE) small molecule agonists: qHTS cell viability counter screen in human keratinocytes (AID 1919968; active = well fitted curve in the direction sought with a large enough effect in the repeat runs; an effect the other way counts as inactive or inconclusive; also: nearly all actives have a fitted effect of over 55% in size). Put shortly: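 Cells of the KeratinoSens line were plated at 1,500 per well and left for 5 h before compound transfer from DMSO stocks. After a 23 h incubation (37 C, 5% CO2), CellTiter-Fluor was added. Signal was taken as fluorescence intensity 1 h later.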
(In qHTS, concentration-response curves come from the screen itself.)

Experiment [2] can be described thus: Nuclear factor erythroid 2-related factor 2/antioxidant responsive element (Nrf2/ARE) small molecule agonists: luciferase reporter gene qHTS assay in human keratinocytes (AID 1919969). Also: nearly all actives have a fitted effect of over 35% in size. Also: potency is read from the fitted curve at half-maximal effect.
In experiment [3] the target is Gonadotropin-releasing hormone receptor (Homo sapiens) (UniProt P30968). The experiment is described as follows: Human gonadotropin-releasing hormone receptor (GnRHR) small molecule agonists, calcium flux assay in GnRHR-HEK293 cells (AID 1920063). Also: nearly all actives have a fitted effect of over 35% in size. The procedure, abridged:
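Compounds dissolved in DMSO are pin-transferred onto dye-loaded GnRHR-HEK293 cells, which were seeded 18 h before at 37 C/5% CO2. Calcium signal is read as fluorescence intensity at 1 s intervals for 3 min.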

Experiment [4] deals with KiSS-1 receptor (Homo sapiens) (UniProt Q969F8). The experiment is described as follows: Human kisspeptin (KISS1R) small molecule agonists, calcium flux assay in KISS1R-HEK293 cells (AID 1920064; active = well fitted curve in the direction sought with a large enough effect in the repeat runs; an effect the other way counts as inactive or inconclusive). Put shortly: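 Cell line: HEK293, stable human KISS1R. Dye loading 1 h at 37 C after 18 h culture. Read: kinetic fluorescence, 480/540 nm, 3 min at 1 s intervals.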
A general note: Calcium assays in cells follow changes in intracellular calcium, usually with a dye or a luminescent sensor.

The nature of experiment [5]: G protein-coupled receptor (GPCR) small molecule agonists, calcium flux assay: HEK293 wild type cell line counter screen (AID 1920065). Put shortly: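 Tox21 10K compounds, 15 concentrations each in triplicate, pin-transferred in DMSO onto dye-loaded cells; kinetic read at 480/540 nm for 3 min, 1 s intervals.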
The nature of experiment [6]: p53 small molecule agonists, cell-based qHTS assay with human liver microsomes: qHTS cell viability counter screen (AID 1963579). Also: nearly all actives have a fitted effect of over 45% in size. Put shortly: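 Metabolically activated exposure: compounds, human liver microsomes and NADPH (0.5 mg/mL final apiece) were added to p53RE-bla cells seeded 5 h earlier, left 16 h at 37 C, and then assessed for viability by CellTiter-Glo luminescence.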

Experiment [7] can be described thus: p53 small molecule agonists, cell-based qHTS assay with rat liver microsomes: qHTS cell viability counter screen (AID 1963580). Also: nearly all actives have a fitted effect of over 45% in size. Put shortly: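 Rat liver microsome (0.5 mg/mL final) and NADPH (0.5 mg/mL final) co-incubation with compounds for 16 h at 37 C on HCT-116 p53RE-bla cells; cytotoxicity taken from intracellular ATP luminescence.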
A short description of experiment [8]: p53 small molecule agonists, cell-based qHTS assay: qHTS cell viability counter screen (AID 1963581). Also: nearly all actives have a fitted effect of over 45% in size. Also: potency is read from the fitted curve at half-maximal effect. Put shortly: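 ATP content measured by luminescence in HCT-116 p53RE-bla cells treated 16 h at 37 C, same wells as the reporter screen.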
Experiment [9] addresses 5-hydroxytryptamine receptor 2A (Homo sapiens) (UniProt P28223). The experiment is described as follows: 5-hydroxytryptamine receptor 2A (HTR2A) small molecule antagonists, cell-based qHTS assay (AID 1963586). Also: nearly all actives have a fitted effect of over 45% in size. Put shortly:
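CHO cells stably expressing human HTR2A were plated for 18 h at 37 C, then loaded with calcium dye for 1 h. Compounds were preincubated 5 min at room temperature before DOI (4 nM solution) was added. Kinetic fluorescence was read for 3 min.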

Experiment [10] has the same target. The experiment is described as follows: 5-hydroxytryptamine receptor 2A (HTR2A) small molecule agonists, cell-based qHTS assay (AID 1963587). Also: nearly all actives have a fitted effect of over 30% in size. Put shortly: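 Kinetic calcium-flux fluorescence (2 min, 1 sec intervals) after compound addition in agonist mode. HTR2A-CHO cells were cultured 18 h, then dye-loaded 1 h at 37 C.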
Experiment [11] deals with Muscarinic acetylcholine receptor M1 (Homo sapiens) (UniProt P11229). The experiment is described as follows: Cholinergic receptor muscarinic 1 (CHRM1) small molecule agonists, cell-based qHTS assay (AID 1963589). Also: nearly all actives have a fitted effect of over 35% in size. The procedure, abridged:
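Homogeneous fluorescence calcium flux, agonist mode. Human M1-expressing CHO cells; compound dosed at 15 concentrations, three independent runs; signal sampled every 1 sec.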

Experiment [12] can be described thus: cAMP Responsive Elements (CRE) small molecule agonists, cell-based qHTS assay (AID 1963590). The procedure, abridged: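 HEK 293T cells stably bearing CRE-bla were plated at 2,000 cells per well and rested 18 h. Compounds, positive controls or DMSO were added for 3 h at 37 C. LiveBLAzer B/G substrate was then loaded for 2 h at room temperature.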
Experiment [13] has as its target Beta-2 adrenergic receptor (Homo sapiens) (UniProt P07550). The experiment is described as follows: Adrenergic beta2 receptor (ADRB2) small molecule antagonists, cell-based qHTS assay (AID 1963592). Also: series mostly up to about 92 µM; nearly all actives have a fitted effect of over 50% in size. The procedure, abridged: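 Assay format: CHO-ADRB2 cells, 18-20hr seeding at 37C/5% CO2, then compound plus 1nM isoproterenol agonist mix for 0.5hr RT. Homogeneous time-resolved fluorescence cAMP detection after 1hr, expressed as 665/615 nm ratio.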

The target in experiment [14] is D(2) dopamine receptor (Homo sapiens) (UniProt P14416). Put plainly: Dopamine D2 receptor (DRD2) small molecule agonists, cell-based qHTS assay (AID 1963594). Also: nearly all actives have a fitted effect of over 35% in size. Also: potency is read from the fitted curve at half-maximal effect. The procedure, abridged:
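cAMP accumulation in DRD2-HEK293 cells measured by HTRF after 1 h detection; compounds added 10 min before NKH477 (200nM […]) forskolin-analogue stimulation, 30 min at room temperature, with Ro20-1724 present at 0.1 mM final.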

A short description of experiment [15]: cAMP Responsive Elements (CRE) small molecule antagonists, cell-based qHTS assay (AID 1963591; active = well fitted inhibition curve with a large enough effect in the signal ratio in the repeat runs, not every such curve was filed as active; the % refers to the signal ratio). The procedure, abridged:
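First, CRE-bla HEK293T cells settled 18 h at 37 C. Next, compound and 0.25 uM final NKH477 were applied for 3 h. Last, LiveBLAzer B/G substrate was loaded for 2 h at room temperature.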

In experiment [16] the target is D(2) dopamine receptor (Homo sapiens) (UniProt P14416). Put plainly: Dopamine D2 receptor (DRD2) small molecule antagonists, cell-based qHTS assay (AID 1963595; active = well fitted inhibition curve with a large enough effect in the signal ratio in the repeat runs, with a control signal flat; the % refers to the signal ratio). Put shortly:
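Antagonist mode in DRD2-HEK293 cells: after compound addition with 0.1 mM Ro20-1724, cells received quinpirole (12 nM) and NKH477 (200 nM) for 30 min at room temperature; HTRF cAMP read after 1 h detection.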

For experiment [17], the target named is Muscarinic acetylcholine receptor M1 (Homo sapiens) (UniProt P11229). Put plainly: Cholinergic receptor muscarinic 1 (CHRM1) small molecule antagonists, cell-based qHTS assay (AID 1963588). Also: nearly all actives have a fitted effect of over 40% in size. The procedure, abridged:
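Compounds were tested at 15 concentrations in three independent runs. Dye-loaded CHRM1-CHO cells were exposed 5 min at room temperature before stimulation by acetylcholine added at 50nM. Intracellular calcium was read kinetically on FDSS for 3 min.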

For experiment [18], the target named is Beta-2 adrenergic receptor (Homo sapiens) (UniProt P07550). Put plainly: Adrenergic beta2 receptor (ADRB2) small molecule agonists, cell-based qHTS assay (AID 1963593).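 Also: CHO cells stably overexpressing human ADRB2.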 The procedure, abridged: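 CHO cells stably over-expressing ADRB2 were plated overnight at 37C, then dosed with compounds plus a stimulation mix containing 100uM IBMX and 25uM Ro-20-1724 for 0.5hr at room temperature. cAMP was measured by HTRF competition, 1hr.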
% is scaled to controls: 0 for no effect and ±100 for the full control effect.

Muscarinic acetylcholine receptor M1 (Homo sapiens), sequence (P11229 whole entry, looked up): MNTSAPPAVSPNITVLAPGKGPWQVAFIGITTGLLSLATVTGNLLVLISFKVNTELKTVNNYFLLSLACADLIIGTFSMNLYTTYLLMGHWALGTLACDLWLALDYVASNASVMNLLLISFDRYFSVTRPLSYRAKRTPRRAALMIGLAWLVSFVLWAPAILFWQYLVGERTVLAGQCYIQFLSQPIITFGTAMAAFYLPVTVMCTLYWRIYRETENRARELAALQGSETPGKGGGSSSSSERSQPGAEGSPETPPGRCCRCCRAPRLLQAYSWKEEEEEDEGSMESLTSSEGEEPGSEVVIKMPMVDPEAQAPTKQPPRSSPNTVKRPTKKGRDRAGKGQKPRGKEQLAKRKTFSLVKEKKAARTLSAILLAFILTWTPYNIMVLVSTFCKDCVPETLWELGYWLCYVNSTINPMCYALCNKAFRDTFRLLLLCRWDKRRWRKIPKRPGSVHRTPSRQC
KiSS-1 receptor (Homo sapiens), sequence (Q969F8 whole entry, looked up): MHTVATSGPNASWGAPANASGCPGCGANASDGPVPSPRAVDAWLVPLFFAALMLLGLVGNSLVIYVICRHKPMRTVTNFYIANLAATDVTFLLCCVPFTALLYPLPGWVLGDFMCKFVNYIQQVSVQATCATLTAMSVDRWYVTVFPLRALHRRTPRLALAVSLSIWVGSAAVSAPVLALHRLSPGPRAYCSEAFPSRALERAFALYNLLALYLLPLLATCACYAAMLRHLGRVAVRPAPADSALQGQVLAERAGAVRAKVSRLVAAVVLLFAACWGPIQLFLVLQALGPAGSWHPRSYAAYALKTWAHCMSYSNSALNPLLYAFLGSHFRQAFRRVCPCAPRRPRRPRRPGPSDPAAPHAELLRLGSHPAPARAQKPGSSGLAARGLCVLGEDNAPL
5-hydroxytryptamine receptor 2A (Homo sapiens), sequence (P28223 whole entry, looked up): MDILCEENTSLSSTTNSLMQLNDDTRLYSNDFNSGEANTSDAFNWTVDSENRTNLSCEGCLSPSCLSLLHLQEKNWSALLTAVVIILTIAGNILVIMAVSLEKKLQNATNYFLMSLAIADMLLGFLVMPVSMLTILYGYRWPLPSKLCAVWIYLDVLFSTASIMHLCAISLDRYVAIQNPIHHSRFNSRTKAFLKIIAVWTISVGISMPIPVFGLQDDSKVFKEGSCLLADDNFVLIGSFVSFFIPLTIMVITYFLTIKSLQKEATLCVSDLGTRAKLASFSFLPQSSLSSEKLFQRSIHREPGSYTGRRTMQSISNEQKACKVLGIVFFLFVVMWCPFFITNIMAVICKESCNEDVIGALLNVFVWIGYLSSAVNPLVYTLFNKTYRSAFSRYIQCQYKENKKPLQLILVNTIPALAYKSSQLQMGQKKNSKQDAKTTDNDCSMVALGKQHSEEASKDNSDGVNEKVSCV
Beta-2 adrenergic receptor (Homo sapiens), sequence (P07550 whole entry, looked up): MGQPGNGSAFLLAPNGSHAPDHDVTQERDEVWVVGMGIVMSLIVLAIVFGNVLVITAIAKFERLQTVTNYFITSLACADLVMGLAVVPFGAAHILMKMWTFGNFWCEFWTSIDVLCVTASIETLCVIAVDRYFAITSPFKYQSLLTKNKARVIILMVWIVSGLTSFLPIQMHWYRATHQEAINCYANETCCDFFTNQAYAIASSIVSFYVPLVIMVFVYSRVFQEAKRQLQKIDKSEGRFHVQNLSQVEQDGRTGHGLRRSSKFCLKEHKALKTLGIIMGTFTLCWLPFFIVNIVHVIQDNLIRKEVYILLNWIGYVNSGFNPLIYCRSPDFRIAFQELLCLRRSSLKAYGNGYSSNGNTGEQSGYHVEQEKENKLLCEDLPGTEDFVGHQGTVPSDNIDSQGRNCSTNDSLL
Gonadotropin-releasing hormone receptor (Homo sapiens), sequence (P30968 whole entry, looked up): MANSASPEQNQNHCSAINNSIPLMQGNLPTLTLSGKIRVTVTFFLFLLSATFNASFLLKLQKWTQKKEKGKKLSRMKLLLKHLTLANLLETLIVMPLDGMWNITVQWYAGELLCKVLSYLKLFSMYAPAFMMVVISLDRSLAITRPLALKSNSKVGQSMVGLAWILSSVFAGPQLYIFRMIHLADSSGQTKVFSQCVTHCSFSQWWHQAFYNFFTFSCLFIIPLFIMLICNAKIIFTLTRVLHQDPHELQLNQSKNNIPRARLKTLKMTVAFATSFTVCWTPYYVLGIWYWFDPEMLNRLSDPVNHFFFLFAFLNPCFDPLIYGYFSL
D(2) dopamine receptor (Homo sapiens), sequence (P14416 whole entry, looked up): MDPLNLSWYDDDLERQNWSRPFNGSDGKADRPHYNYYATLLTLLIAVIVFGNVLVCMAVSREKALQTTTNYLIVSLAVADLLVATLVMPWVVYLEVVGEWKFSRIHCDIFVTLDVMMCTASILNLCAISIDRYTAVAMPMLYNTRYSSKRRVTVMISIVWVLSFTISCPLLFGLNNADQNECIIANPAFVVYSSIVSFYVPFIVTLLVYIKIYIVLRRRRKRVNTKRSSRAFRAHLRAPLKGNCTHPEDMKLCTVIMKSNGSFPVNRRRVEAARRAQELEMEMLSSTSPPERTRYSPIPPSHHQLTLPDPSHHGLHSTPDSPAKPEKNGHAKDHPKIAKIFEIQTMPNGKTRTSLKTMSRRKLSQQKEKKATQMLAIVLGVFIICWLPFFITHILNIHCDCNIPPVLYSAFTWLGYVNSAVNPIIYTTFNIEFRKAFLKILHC

As for `Cc1ccc(C(C)OC(=O)C2(C)CCC(C(=O)O)C2(C)C)cc1` (configuration not stated), the Potency entry in experiment [1], in experiment [2], in experiment [3], in [4], in experiment [5] and in [6] was “inactive” throughout. Besides, the Potency entry in [7], in [8], in experiment [9], in experiment [10], in experiment [11] and in experiment [12] was “inactive” in each case. In addition, the Potency entry in [13] and in [14] was “inactive” each time.

With `O=C1c2cccc3c2[C@H](CCC3)CN1[C@@H]1CN2CCC1CC2`, the Potency entry in experiment [1], in [2], in [3], in [4], in experiment [5] and in experiment [6] was “inactive” each time. Further, the Potency result in experiment [7], in experiment [8], in [9], in experiment [10], in experiment [11] and in experiment [12] was “inactive” each time. Further, the Potency result in [15] and in [16] was “inactive” in each case.

`O=C1[C@@H]2[C@H]3CC[C@H](C3)[C@@H]2C(=O)N1CCCCN1CCN(c2ncccn2)CC1`: the Potency entry in [1], in experiment [2], in experiment [3], in [4], in experiment [5] and in experiment [6] was “inactive” in each case. In addition, the Potency result in experiment [7], in experiment [8], in [10], in experiment [17], in experiment [11] and in [12] was “inactive” throughout. Besides, the Potency result in experiment [15], in [13] and in experiment [18] was “inactive” each time. In experiment [14], the Potency is 0.0944 µM (active).

In the case of `Cc1ccc(C)c([N+](=O)[O-])c1`, the Potency entry in [1], in experiment [2], in experiment [3], in [4], in [5] and in experiment [6] was “inactive” throughout. The Potency entry in experiment [7], in [8], in experiment [9], in experiment [17], in experiment [12] and in [13] was “inactive” in each case. Further, the Potency result in [14] and in experiment [16] was “inactive” in each case.

Regarding `CCCCCCCCCCCCCOC(=O)CCSCCC(=O)OCCCCCCCCCCCCC`, the activity change, negative = cytotoxicity is -1.71% [at 19 µM] in [1], -3.75% [at 13.5 µM] in [6], -0.0386% [at 13.5 µM] in experiment [7] and -3.06% [at 13.5 µM] in experiment [8]. Besides, the activity, positive = activation in experiment [2] is 4.84% [at 19 µM]. The activity change in [3] was 1.53% [at 11.8 µM, active compounds read high]. Further, the activation in experiment [4] is 1.75% [at 15.8 µM]; in experiment [5], -0.388% [at 11.8 µM]; in experiment [11] it was -0.105% [at 15.8 µM]; in experiment [12], -0.927% [at 19 µM]. For the same compound, the activity, negative = inhibition in experiment [9] is 1.85% [at 12.7 µM]. The activity change, negative = inhibition is -0.103% [at 19 µM] in [13] and -7.07% [at 18.9 µM] in experiment [16].

In the case of `O=C(Nc1ccccc1)OCC(CN1CCCCC1)OC(=O)Nc1ccccc1` (configuration not stated), the Potency entry in experiment [1], in [2], in experiment [3], in experiment [4], in experiment [5] and in [6] was “inactive” in each case. The Potency result in experiment [7], in experiment [9], in [10], in [11], in experiment [12] and in experiment [15] was “inactive” each time. For the same compound, the Potency entry in experiment [14] and in experiment [16] was “inactive” throughout. The Potency in experiment [8] is 12.6 µM (active).

In the case of `O=c1oc2cc(O)ccc2c2oc3cc(O)ccc3c12`, the Potency result in experiment [1], in experiment [3], in experiment [4], in experiment [5], in experiment [6] and in experiment [7] was “inactive” each time. The Potency entry in experiment [8], in experiment [9], in experiment [11] and in experiment [16] was “inactive” in each case. Besides, the Potency in experiment [2] is 29.4 µM (active).

Consider `Cc1ccc2c(c1)CCCN2`, for which the Potency entry in experiment [1], in experiment [2], in [3], in experiment [4], in experiment [5] and in experiment [6] was “inactive” in each case. The Potency result in [7], in experiment [8], in experiment [9], in experiment [10], in experiment [11] and in [13] was “inactive” in each case. Further, the Potency result in experiment [18], in experiment [14] and in experiment [16] was “inactive” each time.

The values are drawn from PubChem BioAssay (Tox21).
